Experiment [1] is described as follows: Primary qHTS to identify inhibitors of SARS-CoV-2 cell entry (AID 1645846). Note: nearly all actives have a fitted effect of over 45% in size. To be noted: SARS-CoV-2 pseudovirus cell entry assay, luminescence; activity change, negative = inhibition: at 57.1 µM (top of the series) unless noted; series mostly up to 57.1 µM. In a few lines:
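Entry measured by luciferase signal 48 h after adding SARS-CoV-2-S pseudotyped MLV particles to HEK293-ACE2 cells preincubated 1 h with compounds. Normalisation: bald particles and spike particles.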
A general note: In qHTS, concentration-response curves come from the screen itself.

The nature of experiment [2]: VSVG counterscreen qHTS to identify inhibitors of SARS-CoV-2 cell entry (AID 1645847). Note: nearly all actives have a fitted effect of over 65% in size. The note with it: VSV-G pseudotyped particle entry, luciferase; series mostly up to 57.2 µM. In short, it runs like this:
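Luminescence read after 48 h infection at 37 C with VSV-G-pseudotyped MLV particles, following 1 h compound exposure of Expi293F cells stably expressing human ACE2; scaled between bald particle and VSV-G particle wells.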
(In general: The purpose of a counterscreen is to sort out artefacts and off-target activity.)

Records with an inconclusive call do not appear. Entries that show only a call come without a potency. Calls of active or inactive are those of the source. Calls come from the whole dose curve.

Consider `NC[C@H]1O[C@H](O[C@H]2[C@H](O)[C@@H](O[C@H]3O[C@H](CO)[C@@H](O)[C@H](N)[C@H]3O)[C@H](N)C[C@@H]2N)[C@H](O)[C@@H](O)[C@@H]1O`, for which the activity change, negative = inhibition in experiment [1] was -26.4% [at 5.25 µM].
With `O=c1[nH]c(=O)n([C@H]2CCCO2)cc1F`, the Potency entry in experiment [1] was “inactive”.
For `NC(=O)c1ccccc1O`, in experiment [1], the activity change, negative = inhibition was determined as 1.57%.
Regarding `CN(C)CCOC(=O)COc1ccc(Cl)cc1`, the Potency result in experiment [1] is “inactive”.
With `NC(N)=NS(=O)(=O)c1ccc(N)cc1`, in experiment [1], the Potency entry was “inactive”.
For the compound `Cc1ccc(C(=O)C(=O)O)cc1C`, the activity change, negative = inhibition in experiment [1] is -19.4%.
`CC1COc2c(N3CCN(C)CC3)c(F)cc3c(=O)c(C(=O)O)cn1c23` (centres undefined): in experiment [1], the activity change, negative = inhibition was -0.258%.
As for `CN1C[C@@H]2C[C@H]1CN2c1cc2c(cc1F)c(=O)c(C(=O)O)cn2C1CC1`, the activity change, negative = inhibition in experiment [1] was -27.1% [at 27.1 µM].
Take `Clc1cccc(Cl)c1NC1=NCCN1`: in experiment [1], the Potency entry was “inactive”.
On to `NCCNCCNCCN`, for which, in experiment [1], the activity change, negative = inhibition turned out to be 2.68%.
Take `CC(=O)OCC(=O)[C@@]1(O)[C@H](C)C[C@H]2[C@@H]3CCC4=CC(=O)C=C[C@]4(C)[C@@]3(F)[C@@H](O)C[C@@]21C`: the Potency entry in experiment [1] is “inactive”.
For `CO[C@@]1(NC(=O)C(C(=O)O)c2ccc(O)cc2)C(=O)N2C(C(=O)O)=C(CSc3nnnn3C)CO[C@@H]21` (some centres undefined), the activity change, negative = inhibition in experiment [1] was -1.77%.
For `CCCCCCCCCCCCCCCC(=O)OC(C)C`, the Potency entry in experiment [1] was “inactive”.
On to `Nc1ccc(S(=O)(=O)c2ccc(N)cc2)cc1`, for which the Potency entry in experiment [1] was “inactive”.
Consider `CC(=O)OCC1=C(C(=O)O)N2C(=O)[C@@H](NC(=O)Cc3cccs3)[C@H]2SC1`, for which the activity change, negative = inhibition in experiment [1] is 1.38%.
Regarding `COc1ccc2[nH]cc(CCNC(C)=O)c2c1`, in experiment [1], the Potency result was “inactive” and the activity change, negative = inhibition was -6.18%.
For the compound `CC(=O)CC(c1ccccc1)c1c(O)c2ccccc2oc1=O` (centres undefined), in experiment [1], the Potency result was “inactive” and the activity change, negative = inhibition is 0.432%.
Take `CC(C)(C)C(=O)Oc1ccc(S(=O)(=O)Nc2ccccc2C(=O)NCC(=O)O)cc1`: in experiment [1], the Potency result is “inactive” and the activity change, negative = inhibition was -32.8%.
As for `C[C@@H](CN1CC(=O)NC(=O)C1)N1CC(=O)NC(=O)C1`, in experiment [1], the Potency result was “inactive” and the activity change, negative = inhibition was -20%.
With `Cc1cc2c(cc1CC(=O)c1sccc1S(=O)(=O)Nc1onc(C)c1Cl)OCO2`, in experiment [1], the Potency result is “inactive” and the activity change, negative = inhibition is -56.4%. The Potency entry in experiment [2] was “inactive”.
On to `Nc1ncnc2c1ncn2[C@@H]1O[C@H](CO)[C@@H](O)[C@H]1O`, for which, in experiment [1], the Potency result was “inactive” and the activity change, negative = inhibition is -8.35%.
For `O=C(NC(Cc1cc(=O)[nH]c2ccccc12)C(=O)O)c1ccc(Cl)cc1` (centres undefined) the same measures were “inactive” and 1.86%.
With `COC(=O)c1ccc(O)cc1`, the Potency result in experiment [1] is “inactive”.
For `CCCc1nn(C)c2c(=O)[nH]c(-c3cc(S(=O)(=O)N4CCN(C)CC4)ccc3OCC)nc12`, in experiment [1], the Potency result is “inactive” and the activity change, negative = inhibition is -6.94%.
The matching figures for `C#CCN[C@@H]1CCc2ccccc21`: “inactive” and -2.27%.
Consider `O=C(C1CCCCC1)N1CC(=O)N2CCCc3ccccc3C2C1` (centres undefined), for which, in experiment [1], the activity change, negative = inhibition stood at 0.685%.
On to `Nc1ccn([C@@H]2CS[C@H](CO)O2)c(=O)n1`, for which, in experiment [1], the Potency result is “inactive” and the activity change, negative = inhibition was -19.3% [at 114 µM].
As to `Nc1ccc(S(N)(=O)=O)cc1`, in experiment [1], the Potency result was “inactive” and the activity change, negative = inhibition was -17.3%.
Take `COC(=O)[C@@H]1[C@H]2C[C@H]3c4[nH]c5ccccc5c4CCN3C[C@@H]2CC[C@@H]1O`: in experiment [1], the Potency entry is “inactive” and the activity change, negative = inhibition is -32.5%.
In the case of `CC1(C)O[C@@H]2C[C@H]3[C@@H]4C[C@H](F)C5=CC(=O)C=C[C@]5(C)[C@@]4(F)[C@@H](O)C[C@]3(C)[C@]2(C(=O)CO)O1`, in experiment [1], the Potency result is “inactive” and the activity change, negative = inhibition was -12.3%.
As for `CC(C)Cc1ccc(C(C)C(=O)O)cc1` (centres undefined), in experiment [1], the Potency result was “inactive” and the activity change, negative = inhibition was found to be 0.301%.
For the compound `O=C(NCC1CCCCN1)c1cc(OCC(F)(F)F)ccc1OCC(F)(F)F` (centres undefined), in experiment [1], the Potency result is “inactive” and the activity change, negative = inhibition was -8.95%.
In the case of `O=C(O)CSCC(=O)NC1CCSC1=O` (centres undefined), in experiment [1], the Potency result was “inactive” and the activity change, negative = inhibition was -0.451%.
Turning to `NC(=O)c1cnccn1`, in experiment [1], the Potency result is “inactive” and the activity change, negative = inhibition is -28%.
Regarding `COc1ccc2cccc(CCNC(C)=O)c2c1`, in experiment [1], the Potency entry was “inactive” and the activity change, negative = inhibition is -31%.
For `O=S(=O)(O)CCS` the same measures were “inactive” and 1.92%.
For `CNC[C@H](O)c1cccc(O)c1` the same measures were “inactive” and 1.11%.
Consider `Cc1cnc(NC(=O)C2=C(O)c3ccccc3S(=O)(=O)N2C)s1`, for which, in experiment [1], the Potency result is “inactive” and the activity change, negative = inhibition was -28.9%.
Regarding `CCc1cc(C(N)=S)ccn1`, in experiment [1], the Potency result is “inactive” and the activity change, negative = inhibition is -20.7%.
Regarding `Nc1cc(C(Cl)=C(Cl)Cl)c(S(N)(=O)=O)cc1S(N)(=O)=O`, in experiment [1], the Potency entry is “inactive” and the activity change, negative = inhibition was -25%.

Source of the values: PubChem BioAssay (NCATS).
